Test results as given in the supplement of paper PMC11732987, “Enantioselective OTUD7B fragment discovery through chemoproteomics screening and high-throughput optimisation” (Communications Chemistry, 2025).

Experiments:
Test in all cases: log2 ratio of Biotin-Ahx-Ub-VS probe labelling (fragment/DMSO); higher = less target engagement (more negative = stronger competition), active = hit call of the paper (q ≤ 0.05, log2 ratio ≤ -1)
Conditions in all cases: compound concentration: 200 uM; treatment time: 3 h
USP19 = target: T1, USP19 (UniProt O94966)
T1 sequence (whole entry): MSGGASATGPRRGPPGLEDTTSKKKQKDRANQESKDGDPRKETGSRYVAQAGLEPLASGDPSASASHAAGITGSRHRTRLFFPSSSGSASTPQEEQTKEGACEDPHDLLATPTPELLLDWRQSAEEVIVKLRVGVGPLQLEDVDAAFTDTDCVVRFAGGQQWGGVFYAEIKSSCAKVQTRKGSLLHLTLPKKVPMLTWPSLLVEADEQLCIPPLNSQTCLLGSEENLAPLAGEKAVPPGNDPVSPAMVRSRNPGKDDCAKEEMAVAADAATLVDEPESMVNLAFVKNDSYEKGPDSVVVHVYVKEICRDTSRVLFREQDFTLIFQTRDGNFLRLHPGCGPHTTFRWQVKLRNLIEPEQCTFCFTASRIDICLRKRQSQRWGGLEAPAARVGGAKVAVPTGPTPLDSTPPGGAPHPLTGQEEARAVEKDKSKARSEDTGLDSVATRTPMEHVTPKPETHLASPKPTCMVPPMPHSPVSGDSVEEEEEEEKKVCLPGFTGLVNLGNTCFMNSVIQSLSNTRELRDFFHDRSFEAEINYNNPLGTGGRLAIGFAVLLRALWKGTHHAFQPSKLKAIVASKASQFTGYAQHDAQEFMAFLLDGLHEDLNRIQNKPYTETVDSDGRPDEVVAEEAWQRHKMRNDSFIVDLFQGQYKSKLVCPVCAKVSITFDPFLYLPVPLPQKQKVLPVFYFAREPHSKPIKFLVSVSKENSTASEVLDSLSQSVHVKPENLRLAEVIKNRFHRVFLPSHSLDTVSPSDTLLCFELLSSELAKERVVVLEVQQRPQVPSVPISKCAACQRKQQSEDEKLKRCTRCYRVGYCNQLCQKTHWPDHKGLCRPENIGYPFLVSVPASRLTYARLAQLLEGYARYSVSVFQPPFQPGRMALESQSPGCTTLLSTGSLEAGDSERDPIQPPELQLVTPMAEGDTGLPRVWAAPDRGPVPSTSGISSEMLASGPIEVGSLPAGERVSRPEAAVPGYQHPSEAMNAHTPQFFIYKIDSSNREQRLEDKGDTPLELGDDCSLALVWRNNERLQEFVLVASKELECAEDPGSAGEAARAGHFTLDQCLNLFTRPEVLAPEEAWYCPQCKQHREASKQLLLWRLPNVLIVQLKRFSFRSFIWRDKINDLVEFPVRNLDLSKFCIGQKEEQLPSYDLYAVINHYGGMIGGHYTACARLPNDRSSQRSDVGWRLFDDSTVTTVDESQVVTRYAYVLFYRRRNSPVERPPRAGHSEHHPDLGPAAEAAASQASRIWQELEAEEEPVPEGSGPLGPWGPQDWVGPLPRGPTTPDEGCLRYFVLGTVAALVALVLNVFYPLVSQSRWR
Outline: (§1)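 Labelling with Biotin-Ahx-Ub-VS (0.5 µM final, 1 h) followed a 3 h triplicate treatment of HEK293T lysate (495 µg per sample, Tris/CHAPS/IGEPAL buffer with protease inhibitors) with fragment at 200 µM or vehicle. Labelled DUBs were NeutrAvidin-enriched, digested with LysC and trypsin, and run by diaPASEF LC-MS/MS. The values, average log2 fragment/vehicle ratios by unpaired t-test, come from global-median-normalised Spectronaut label-free quantities. Proteins with ≥2 unique peptides were used.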

USP22 = target: T2, USP22 (UniProt Q9UPT9)
T2 sequence (whole entry): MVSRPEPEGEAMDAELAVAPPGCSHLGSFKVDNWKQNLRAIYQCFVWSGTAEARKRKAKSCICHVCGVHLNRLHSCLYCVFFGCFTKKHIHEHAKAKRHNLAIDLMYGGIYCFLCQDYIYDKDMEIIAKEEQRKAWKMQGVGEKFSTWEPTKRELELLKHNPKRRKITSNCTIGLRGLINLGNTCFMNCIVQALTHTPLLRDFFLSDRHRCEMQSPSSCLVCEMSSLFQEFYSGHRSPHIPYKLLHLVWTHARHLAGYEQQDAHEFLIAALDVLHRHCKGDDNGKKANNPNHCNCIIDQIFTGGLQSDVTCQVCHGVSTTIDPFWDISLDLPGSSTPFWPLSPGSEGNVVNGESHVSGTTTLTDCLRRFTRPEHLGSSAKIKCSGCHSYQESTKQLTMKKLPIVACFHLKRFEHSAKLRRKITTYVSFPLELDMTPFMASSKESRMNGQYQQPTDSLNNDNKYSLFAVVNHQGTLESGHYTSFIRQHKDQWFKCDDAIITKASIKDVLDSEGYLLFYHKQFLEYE
Outline: as §1

USP24 = USP24 (UniProt Q9UPU5)
Sequence of USP24 (Q9UPU5 whole entry): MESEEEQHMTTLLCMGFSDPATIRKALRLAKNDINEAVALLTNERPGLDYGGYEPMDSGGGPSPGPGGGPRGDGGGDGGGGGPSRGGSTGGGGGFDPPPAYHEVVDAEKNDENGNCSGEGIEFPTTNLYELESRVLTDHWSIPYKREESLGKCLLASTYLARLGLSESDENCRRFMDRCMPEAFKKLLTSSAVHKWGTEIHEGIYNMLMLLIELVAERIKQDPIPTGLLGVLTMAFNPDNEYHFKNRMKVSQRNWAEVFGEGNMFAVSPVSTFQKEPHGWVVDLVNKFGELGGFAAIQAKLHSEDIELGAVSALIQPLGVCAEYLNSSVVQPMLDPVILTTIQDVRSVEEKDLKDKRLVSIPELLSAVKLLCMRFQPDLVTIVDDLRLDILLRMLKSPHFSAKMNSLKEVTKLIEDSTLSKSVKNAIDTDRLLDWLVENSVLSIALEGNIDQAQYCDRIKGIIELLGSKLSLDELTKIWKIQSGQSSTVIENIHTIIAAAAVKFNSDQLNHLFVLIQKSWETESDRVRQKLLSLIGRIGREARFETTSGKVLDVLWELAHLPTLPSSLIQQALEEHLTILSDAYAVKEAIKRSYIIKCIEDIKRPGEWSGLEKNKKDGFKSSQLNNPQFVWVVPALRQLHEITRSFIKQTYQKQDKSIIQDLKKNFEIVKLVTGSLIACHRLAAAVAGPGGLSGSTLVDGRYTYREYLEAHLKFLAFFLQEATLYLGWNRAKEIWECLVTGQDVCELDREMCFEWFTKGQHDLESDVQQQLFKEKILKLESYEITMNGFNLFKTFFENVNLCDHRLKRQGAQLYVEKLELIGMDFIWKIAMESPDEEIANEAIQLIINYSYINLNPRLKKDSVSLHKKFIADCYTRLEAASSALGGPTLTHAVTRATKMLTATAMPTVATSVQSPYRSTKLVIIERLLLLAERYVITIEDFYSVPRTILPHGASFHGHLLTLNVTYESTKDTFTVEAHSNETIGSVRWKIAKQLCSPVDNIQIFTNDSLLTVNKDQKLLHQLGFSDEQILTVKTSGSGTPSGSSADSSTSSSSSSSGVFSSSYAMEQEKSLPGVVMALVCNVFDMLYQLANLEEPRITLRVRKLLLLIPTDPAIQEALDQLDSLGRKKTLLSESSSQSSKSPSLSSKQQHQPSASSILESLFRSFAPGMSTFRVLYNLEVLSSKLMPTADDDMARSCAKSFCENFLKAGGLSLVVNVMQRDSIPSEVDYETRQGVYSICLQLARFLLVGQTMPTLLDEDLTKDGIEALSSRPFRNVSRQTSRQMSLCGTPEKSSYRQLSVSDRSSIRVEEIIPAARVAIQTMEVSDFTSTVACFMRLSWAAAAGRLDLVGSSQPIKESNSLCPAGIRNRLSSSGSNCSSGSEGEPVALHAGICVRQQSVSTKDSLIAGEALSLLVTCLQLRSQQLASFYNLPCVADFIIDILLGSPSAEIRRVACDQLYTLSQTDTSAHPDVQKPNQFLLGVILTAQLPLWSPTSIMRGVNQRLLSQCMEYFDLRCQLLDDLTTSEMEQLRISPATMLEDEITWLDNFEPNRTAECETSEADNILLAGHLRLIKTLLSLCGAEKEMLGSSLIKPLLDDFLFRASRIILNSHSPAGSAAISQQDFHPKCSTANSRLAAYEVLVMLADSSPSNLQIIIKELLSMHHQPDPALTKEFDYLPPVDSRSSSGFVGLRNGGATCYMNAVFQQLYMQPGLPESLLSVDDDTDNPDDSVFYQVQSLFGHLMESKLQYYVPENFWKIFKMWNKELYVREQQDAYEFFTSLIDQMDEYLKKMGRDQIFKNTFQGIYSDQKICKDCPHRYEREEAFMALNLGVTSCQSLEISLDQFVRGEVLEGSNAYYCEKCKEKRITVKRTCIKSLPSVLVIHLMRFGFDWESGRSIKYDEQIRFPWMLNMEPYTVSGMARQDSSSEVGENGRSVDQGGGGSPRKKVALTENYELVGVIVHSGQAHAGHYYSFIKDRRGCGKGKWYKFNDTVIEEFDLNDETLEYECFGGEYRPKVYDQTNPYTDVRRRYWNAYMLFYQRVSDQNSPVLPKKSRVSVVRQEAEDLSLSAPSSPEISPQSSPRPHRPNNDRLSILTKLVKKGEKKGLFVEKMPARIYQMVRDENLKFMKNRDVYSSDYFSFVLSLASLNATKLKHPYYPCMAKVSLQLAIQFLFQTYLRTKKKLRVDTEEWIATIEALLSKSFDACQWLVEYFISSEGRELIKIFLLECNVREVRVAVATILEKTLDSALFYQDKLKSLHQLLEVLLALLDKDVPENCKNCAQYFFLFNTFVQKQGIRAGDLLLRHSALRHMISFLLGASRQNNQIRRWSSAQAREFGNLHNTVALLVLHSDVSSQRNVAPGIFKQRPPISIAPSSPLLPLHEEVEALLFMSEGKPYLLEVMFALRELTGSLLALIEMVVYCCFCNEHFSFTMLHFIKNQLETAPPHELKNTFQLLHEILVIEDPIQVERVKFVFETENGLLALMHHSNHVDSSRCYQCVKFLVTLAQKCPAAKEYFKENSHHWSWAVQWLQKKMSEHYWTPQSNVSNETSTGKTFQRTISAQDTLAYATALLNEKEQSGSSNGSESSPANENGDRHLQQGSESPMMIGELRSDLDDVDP
Outline: as §1

USP25 = target: T3, USP25 (UniProt Q9UHP3)
T3 sequence (whole entry): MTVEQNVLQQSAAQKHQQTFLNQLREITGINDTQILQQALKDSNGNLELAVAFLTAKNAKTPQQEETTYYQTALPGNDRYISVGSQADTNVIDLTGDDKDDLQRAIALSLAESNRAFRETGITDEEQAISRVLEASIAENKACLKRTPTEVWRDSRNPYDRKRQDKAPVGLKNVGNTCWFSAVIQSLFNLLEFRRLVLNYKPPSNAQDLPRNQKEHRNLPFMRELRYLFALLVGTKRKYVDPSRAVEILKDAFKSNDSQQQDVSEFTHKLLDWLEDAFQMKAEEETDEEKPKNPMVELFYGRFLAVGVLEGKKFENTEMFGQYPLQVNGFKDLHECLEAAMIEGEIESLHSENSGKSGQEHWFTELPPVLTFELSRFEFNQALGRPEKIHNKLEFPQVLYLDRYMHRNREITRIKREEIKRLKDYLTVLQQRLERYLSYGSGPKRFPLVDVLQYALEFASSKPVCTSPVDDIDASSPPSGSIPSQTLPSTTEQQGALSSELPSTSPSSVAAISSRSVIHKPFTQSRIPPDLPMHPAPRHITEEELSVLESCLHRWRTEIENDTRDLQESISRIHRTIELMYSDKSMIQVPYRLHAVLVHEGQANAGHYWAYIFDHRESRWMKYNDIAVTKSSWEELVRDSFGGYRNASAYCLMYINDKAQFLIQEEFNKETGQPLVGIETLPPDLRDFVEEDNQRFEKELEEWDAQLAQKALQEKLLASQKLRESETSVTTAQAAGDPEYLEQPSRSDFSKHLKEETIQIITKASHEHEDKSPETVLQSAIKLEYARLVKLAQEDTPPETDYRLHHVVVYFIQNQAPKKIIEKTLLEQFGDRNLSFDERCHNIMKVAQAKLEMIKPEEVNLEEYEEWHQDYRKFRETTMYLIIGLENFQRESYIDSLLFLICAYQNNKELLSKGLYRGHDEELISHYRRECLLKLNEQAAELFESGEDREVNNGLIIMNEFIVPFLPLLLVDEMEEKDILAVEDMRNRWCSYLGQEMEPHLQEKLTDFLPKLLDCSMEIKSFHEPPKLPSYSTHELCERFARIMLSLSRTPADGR
Outline: as §1

USP28 = target: T4, USP28 (UniProt Q96RU2)
T4 sequence (whole entry): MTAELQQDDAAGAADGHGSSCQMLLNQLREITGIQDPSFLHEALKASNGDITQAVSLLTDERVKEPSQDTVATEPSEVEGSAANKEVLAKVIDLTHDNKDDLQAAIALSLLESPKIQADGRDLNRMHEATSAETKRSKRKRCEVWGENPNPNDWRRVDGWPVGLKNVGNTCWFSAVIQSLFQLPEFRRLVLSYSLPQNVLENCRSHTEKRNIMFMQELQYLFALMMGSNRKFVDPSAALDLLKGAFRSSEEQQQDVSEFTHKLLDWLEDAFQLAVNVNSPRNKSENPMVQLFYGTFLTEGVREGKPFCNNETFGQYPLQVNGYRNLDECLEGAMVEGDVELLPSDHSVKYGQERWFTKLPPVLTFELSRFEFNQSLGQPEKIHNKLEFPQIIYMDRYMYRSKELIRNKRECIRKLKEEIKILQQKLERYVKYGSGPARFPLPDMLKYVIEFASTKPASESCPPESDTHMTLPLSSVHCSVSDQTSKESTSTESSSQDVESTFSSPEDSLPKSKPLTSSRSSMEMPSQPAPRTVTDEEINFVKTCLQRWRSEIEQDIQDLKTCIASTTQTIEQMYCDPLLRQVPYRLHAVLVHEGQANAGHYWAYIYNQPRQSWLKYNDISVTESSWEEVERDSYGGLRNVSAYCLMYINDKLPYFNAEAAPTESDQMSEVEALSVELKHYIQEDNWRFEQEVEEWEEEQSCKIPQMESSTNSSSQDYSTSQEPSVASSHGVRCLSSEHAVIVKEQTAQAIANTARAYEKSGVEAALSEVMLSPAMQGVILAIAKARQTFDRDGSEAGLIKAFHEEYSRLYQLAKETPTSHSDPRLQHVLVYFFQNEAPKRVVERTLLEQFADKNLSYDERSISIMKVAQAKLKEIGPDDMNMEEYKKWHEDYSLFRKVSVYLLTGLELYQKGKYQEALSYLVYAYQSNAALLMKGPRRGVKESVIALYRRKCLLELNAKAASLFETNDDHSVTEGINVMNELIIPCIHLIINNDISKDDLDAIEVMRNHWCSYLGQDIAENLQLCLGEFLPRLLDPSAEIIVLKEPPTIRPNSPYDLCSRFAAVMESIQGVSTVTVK
Outline: as §1

Measured: log2 ratio of Biotin-Ahx-Ub-VS probe labelling

CN(Cc1nc2ccccc2[nH]1)C(=O)CCl.Cl
inactive: USP19 -0.0932 | USP22 0.243 | USP24 -0.721 | USP25 0.0889 | USP28 -0.218
